Test results taken from PubChem BioAssay (EPA / NIEHS).
Inconclusive results are not listed. Activity calls are given as the source filed them. The calls were made as follows: active = hit-call score of the fitted dose curve at least 0.9, where 1 is the maximum; inconclusive = response in the unintended direction; inactive = score below 0.9.

What follows are molecules tested against rat CYP1A2, Cyp1a2 (gene 24297) (UniProt P04799) (assay: NVS_ADME_rCYP1A2: NovaScreen (NVS) CYP450-related Enzyme Activity (ADME) Assay for rat CYP1A2 (AID 2283115)).
Chain of rat CYP1A2, Cyp1a2 (gene 24297) (P04799 whole entry, looked up): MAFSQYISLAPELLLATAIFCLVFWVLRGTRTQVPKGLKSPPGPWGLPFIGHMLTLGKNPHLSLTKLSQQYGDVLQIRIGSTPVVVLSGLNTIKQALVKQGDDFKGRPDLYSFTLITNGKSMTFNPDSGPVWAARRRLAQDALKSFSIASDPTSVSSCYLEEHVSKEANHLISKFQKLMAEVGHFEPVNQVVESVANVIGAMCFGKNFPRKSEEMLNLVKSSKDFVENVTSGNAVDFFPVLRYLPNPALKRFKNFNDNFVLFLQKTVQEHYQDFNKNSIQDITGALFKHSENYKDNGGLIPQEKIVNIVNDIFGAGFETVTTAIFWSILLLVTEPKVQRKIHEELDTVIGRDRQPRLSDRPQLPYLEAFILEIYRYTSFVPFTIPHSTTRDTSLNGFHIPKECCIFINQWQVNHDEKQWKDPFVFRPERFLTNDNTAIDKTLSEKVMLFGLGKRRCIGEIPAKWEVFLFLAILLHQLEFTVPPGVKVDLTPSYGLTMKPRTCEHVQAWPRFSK
Description: NVS_ADME_rCYP1A2 is a biochemical, single-readout assay that uses extracted gene-proteins in a cell-free assay. Measurements were taken 1 hour after chemical dosing in a 96-well plate.NVS_ADME_rCYP1A2 is one of one assay component(s) measured or calculated from the NVS_ADME_rCYP1A2 assay. It is designed to make measurements of enzyme activity, a form of enzyme reporter, as detected with fluorescence intensity signals by Fluorescence technology.Data from the assay component NVS_ADME_rCYP1A2 was analyzed into 1 assay endpoint. This assay endpoint, NVS_ADME_rCYP1A2, was analyzed in the positive analysis fitting direction relative to Acetonitrile as the negative control and baseline of activity. Using a type of enzyme reporter, loss-of-signal activity can be used to understand changes in the enzymatic activity as they relate to the gene Cyp1a2. Furthermore, this assay endpoint can be referred to as a primary readout, because this assay has produced multiple assay endpoints where this one serves a enzymatic activity function. To generalize the intended target to other relatable targets, this assay endpoint is annotated to the cyp intended target family, where the subfamily is xenobiotic metabolism.
Binding assays used specific radioligands (tritiated, iodinated) with non-radioactive competitive displacement ligands in agonist or antagonist protocols (as indicated) and various reference compounds and inhibitors to titrate specific binding to receptors and transporters. Most enzyme assays (CYPs, kinases, phosphatases, proteases, HDACs) used recombinant protein and specific substrates (fluorescence mostly, some colorimetric and radioactive) and inhibitors, followed by a biochemical separation of substrate and product. All assays for the biochemical HTS were initially run in duplicate at a single concentration (10 uM for CYP450 assays and 25 uM for all others). […] Each assay was run with positive and negative controls, and concurrent controls on every plate. The follow-up (secondary) screen tested active chemical-pairs in concentration series, as well as a few additional assays not tested in the primary screen, some selected negative inactives, and several cases re-run in the concentration series for confirmatory purposes.
In the case of `CN(C)C(=O)Nc1ccc(Cl)c(Cl)c1`, the outcome is reported as “inactive”. `CNNCc1ccc(C(=O)NC(C)C)cc1` was tested, and the outcome was “inactive”. `CSC(=O)c1cccc2nnsc12` was tested, and the outcome was “inactive”. For `CCN(CC)c1ccc2c(C)cc(=O)oc2c1`, the AC50 was 8.15 µM (active). For `CO[Si](CCC1CCC2OC2C1)(OC)OC` (centres undefined), the outcome was “inactive”. In the case of `c1ccc2c(c1)c1cccc3ccc4cccc2c4c31`, the outcome is reported as “inactive”. For `CCOC(=O)C1=NOC(c2ccccc2)(c2ccccc2)C1`, the outcome was “inactive”. `O=C1OC2(c3cc(Br)c(O)c(Br)c3Oc3c2cc(Br)c(O)c3Br)c2c(Cl)c(Cl)c(Cl)c(Cl)c21` was tested, and the outcome was “inactive”. For `CCCCOCCOCCOCc1cc2c(cc1CCC)OCO2`, the outcome was “inactive”. `c1ccc2[nH]c(-c3cscn3)nc2c1` was tested, and the outcome was “inactive”. With `O=C1c2ccccc2C(=O)c2c(O)ccc(O)c21` the outcome was “inactive”. With `O=S1(=O)CC(Cl)(Cl)C(Cl)(Cl)C1` the outcome was “inactive”. For `COc1ccc(C(=O)/C(Br)=C\C(=O)O)cc1`, the outcome was “inactive”. In the case of `NC(=S)NNC(N)=S`, the outcome is reported as “inactive”. In the case of `CCCCCCC(C)OC(=O)CCCCC(=O)OC(C)CCCCCC` (centres undefined), the outcome is reported as “inactive”. With `c1cc[nH]c1` the outcome was “inactive”. `CCC(C)c1cc([N+](=O)[O-])cc([N+](=O)[O-])c1OC(=O)OC(C)C` (centres undefined) was tested, and the outcome was “inactive”. `c1ccc2sc(SN(C3CCCCC3)C3CCCCC3)nc2c1` was tested, and the outcome was “inactive”. With `COC(=O)CSc1cc(N=c2sc(=O)n3n2CCCC3)c(F)cc1Cl` the outcome was “inactive”.
